Over roughly 68,000 sequences, “fluorescence intensity (a.u.)” has its median near 9,100; the highest 2% begin near 16,000. Many of the other results were omitted from the sample, so the highest values are more common in it than they were.

OsWRKY34, sequence (Q0JBA9 entry or part of it): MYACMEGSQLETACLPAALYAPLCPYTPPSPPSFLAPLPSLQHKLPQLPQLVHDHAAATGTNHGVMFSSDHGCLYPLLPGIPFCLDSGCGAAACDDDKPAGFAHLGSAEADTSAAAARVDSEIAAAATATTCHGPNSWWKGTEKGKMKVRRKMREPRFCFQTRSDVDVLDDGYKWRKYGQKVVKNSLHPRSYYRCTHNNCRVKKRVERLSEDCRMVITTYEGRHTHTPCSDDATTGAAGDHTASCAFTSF

The assay has as its target OsWRKY34 (Oryza sativa, UniProt Q0JBA9 1-250). Description: protein-binding microarray (RPBM); PBS, 2% BSA, 51.3 ng/ul salmon testes DNA, 50 uM zinc acetate, 200 nM TF, 25 C, 1 h; high values mean tight binding. The following applies: protein: recombinant; tags: N-terminal polyhistidine and DsRed monomer fusion (pET32a); label: CyDye5-dUTP incorporated in the synthesized complementary strand; 3' TTTTT single-stranded linker to array surface; dsDNA, one strand shown. Put shortly: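 An Axon 4000B scanner gave the binding signal as per-feature fluorescence intensity in arbitrary units. This followed washing of a custom Agilent array that had been incubated for 1 h at 25 °C with 200 nM protein in PBS, 2% BSA, salmon testes DNA and 50 µM zinc acetate. The proteins were transcription factors fused at the N-terminus to polyhistidine and DsRed, expressed in E. coli BL21-CodonPlus and purified on Ni–NTA.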
In the case of “ATGACTTTAATATGTTAGCTTTTCATGCATGTGTCAATTTCGGAGTCACCTAGTGCAG”, the binding signal was 8700 fluorescence intensity (a.u.).
“GCATATAATTAGTTTACCATGGCTTTAATCAATCATATGCCGGAGTCACCTAGTGCAG”: the binding signal is 29300 fluorescence intensity (a.u.).
The result for “TCATAATGCATCAATCTATTACTTTAGCTATCTATTTATACGGAGTCACCTAGTGCAG” reads 9530 fluorescence intensity (a.u.); that for “GCAACGCCGCCGTTTTCTTCGCCTCTCACAGAGACGACTCCGGAGTCACCTAGTGCAG”, 9200 fluorescence intensity (a.u.); that for “AGCCATCTATCACCATGGCTGAAGCCATGTTATATATATCCGGAGTCACCTAGTGCAG”, 8560 fluorescence intensity (a.u.).
The result for “TTCGGGTTTTTTTTTTGTTTATTTTGTCTTTCGCTTTTCACGGAGTCACCTAGTGCAG” reads 14900 fluorescence intensity (a.u.).
Take “ATCACTTTATGCGCACTTTTCTTTGACGCCTTCCACAATTCGGAGTCACCTAGTGCAG”: the binding signal was 9560 fluorescence intensity (a.u.).
For “TCCCACCTTCCGCTCGTTTTTCTTGAGCATATGCTTCTCACGGAGTCACCTAGTGCAG”, the binding signal was 10100 fluorescence intensity (a.u.).
For “GGGGTTCGTTTTGTTTCTTGACACACGCTTGAGTCTTATTCGGAGTCACCTAGTGCAG”, the binding signal is 16900 fluorescence intensity (a.u.).
For “TTCTTTTCTTTTTCTTTTTCGTTTTCTTCTTATTCTTTTTCGGAGTCACCTAGTGCAG”, the binding signal was 12900 fluorescence intensity (a.u.).
In the case of “TTTTTGGGGTTTTCTCTTCTTGATTGATTCGTTCTTGGCGCGGAGTCACCTAGTGCAG”, the binding signal is 13100 fluorescence intensity (a.u.).
In the case of “CTTCACTCTTGATTCAAAAGGTTTTATTTTTTTTTCTGGTCGGAGTCACCTAGTGCAG”, the binding signal is 8530 fluorescence intensity (a.u.).
Consider “ATTCGTTCTGGTTTTCTTCGGGGTTTATTGATTCACGCGACGGAGTCACCTAGTGCAG”, for which the binding signal was 18200 fluorescence intensity (a.u.).
For the sequence “ACTTCTACCTTTCGTTTTTCCACGCGCATATGCTTTTTGACGGAGTCACCTAGTGCAG”, the binding signal was 20300 fluorescence intensity (a.u.).
For “TCTTCTGAGTTCTTGTGTTTTCATACGTGCCAATCAAATGCGGAGTCACCTAGTGCAG”, the binding signal was 8310 fluorescence intensity (a.u.).
On to “ACCTTCGGTGTACTTTTTCCTTAGTCTGCCGGCTTATTTACGGAGTCACCTAGTGCAG”, for which the binding signal is 9490 fluorescence intensity (a.u.).
In the case of “GACAATTACTTAGTCCTCACCTACCGTCGACCTCACACGTCGGAGTCACCTAGTGCAG”, the binding signal was 10200 fluorescence intensity (a.u.).
The result for “TTCAGAGTATTGTGATCCTTAAATCGAACCGTTGACTCTACGGAGTCACCTAGTGCAG” reads 9490 fluorescence intensity (a.u.); that for “AGCAGTTGTATTGTTGTGAAATTTAATTTGCTCTTTGACCCGGAGTCACCTAGTGCAG”, 8200 fluorescence intensity (a.u.).
Take “TCTTGTTCATTTCTCTCTTGCTCCGGCTCGCCTCGCATCGCGGAGTCACCTAGTGCAG”: the binding signal is 8300 fluorescence intensity (a.u.).
Consider “GGTAGACGGCGTCGTACCCGTCCTCCTCGCCGGACCGCATCGGAGTCACCTAGTGCAG”, for which the binding signal was 8840 fluorescence intensity (a.u.).
For the sequence “TTGTATGATGCCGTTGATTTTTTTTGTCTAACGTTTAACCCGGAGTCACCTAGTGCAG”, the binding signal is 8360 fluorescence intensity (a.u.).
As to “TAATGTATGACGCCGTTGACTTTTTAACTAACGTTTGACCCGGAGTCACCTAGTGCAG”, the binding signal was 28700 fluorescence intensity (a.u.).
Turning to “TAATGTATAACGCCGTTAACTTTTTAACAAACGTTTGACCCGGAGTCACCTAGTGCAG”, the binding signal is 8430 fluorescence intensity (a.u.).
For the sequence “TTTTAATGTATGACGCCGTTGACTTTTTATACGTTTGACCCGGAGTCACCTAGTGCAG”, the binding signal is 32200 fluorescence intensity (a.u.).
As to “TAATGTATGACGCCGTTGACTTTTTGATTAACGTTTGACCCGGAGTCACCTAGTGCAG”, the binding signal is 34800 fluorescence intensity (a.u.).
For the sequence “CGCATAATACTTTTACTTGCACCAATCAAGTACACGCTCTCGGAGTCACCTAGTGCAG”, the binding signal was 9320 fluorescence intensity (a.u.).
Regarding “CCCTGGCAAATGTTCTTTCTCCTCTATTTTCCATCTCCAACGGAGTCACCTAGTGCAG”, the binding signal is 9120 fluorescence intensity (a.u.).
For “TATAGATTTTCGTCTCCAACGCTTGACCGTCCGTTTTATTCGGAGTCACCTAGTGCAG”, the binding signal is 12800 fluorescence intensity (a.u.).
For “CTTGCTCGTTGTAACTGTTTAATCTATTATGTTTTTTTTTCGGAGTCACCTAGTGCAG”, the binding signal is 11000 fluorescence intensity (a.u.).
The result for “CCCACCGCTCCTCCGCGCCACGCTTCCTCGCCGCGCGCGCCGGAGTCACCTAGTGCAG” reads 8390 fluorescence intensity (a.u.).
As for “ACAACTGACTTACCCTTTCTGACTTGCAGATCAATTTGTCCGGAGTCACCTAGTGCAG”, the binding signal is 9050 fluorescence intensity (a.u.).
Then “TGCAGTGCGGCGTCACCTATCTCGTGGGCGCTTTCTTAGACGGAGTCACCTAGTGCAG”, with 9080 fluorescence intensity (a.u.); and “ACGGCGAGACGGTTTGCGGCGGCGGCGGTGGGGTTGGGATCGGAGTCACCTAGTGCAG”, with 10600 fluorescence intensity (a.u.); and “GGTTTCGTTGGTGGGGTTTTTTCATGGTGGCTAGGGTTTTCGGAGTCACCTAGTGCAG”, with 51100 fluorescence intensity (a.u.).
Turning to “GTTTCGTGGTGGTTGCTGGGCTTTTCGTTGGCGTGGGTGGCGGAGTCACCTAGTGCAG”, the binding signal was 11500 fluorescence intensity (a.u.).
Consider “CTCGGGAATTCGGGTGGTTTGGTTGGGTTTCGTGGAGAATCGGAGTCACCTAGTGCAG”, for which the binding signal was 18700 fluorescence intensity (a.u.).
Consider “CTGCGTTTATTTGGGTTTATTTGGGGCTGAGAGAGTACATCGGAGTCACCTAGTGCAG”, for which the binding signal is 13800 fluorescence intensity (a.u.).
“GTTTATCTCTATCTTTTTTTCATCTTCTCTCTATATATATCGGAGTCACCTAGTGCAG”: the binding signal is 11000 fluorescence intensity (a.u.).
As to “TAGGCTATCTTTTGAAGGGAGGGGTTTTTTCATCACCTATCGGAGTCACCTAGTGCAG”, the binding signal was 17000 fluorescence intensity (a.u.).
As for “ATGGTTGGTTTCGTGCTCTGTTTTTTTTTGGGAGAATTCGCGGAGTCACCTAGTGCAG”, the binding signal is 12800 fluorescence intensity (a.u.).
Take “ACTGTTGGAGTGGGAGTGGGGAATTCTAGGGTTTTGCAATCGGAGTCACCTAGTGCAG”: the binding signal is 12300 fluorescence intensity (a.u.).

(Values after PMC7819943, “Rice protein-binding microarrays: a tool to detect cis-acting elements near promoter regions in rice”.)
